Screens deposited in PubChem by National Center for Advancing Translational Sciences (NCATS).
Abeta yeast res: qHTS for compounds that reverse cellular toxicity of Amyloid beta (A-beta) peptide in yeast: Primary Screen. yeast expressing A-beta42, growth rescue, OD600, 48 h; response scale: 0% DMSO, 100% iron-clioquinol control. 410,000 tested, 0.063% active. AID 1347071, 2019. Potency, µM (doses to about 46.1 µM), usual class: activators; also: nearly all actives have a fitted effect of over 55% in size
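Yeast A-beta toxicity model in growth medium with pinned compounds, 48 h at 30 C; growth read as absorbance at 600 nm. Normalized to FeCl3/clioquinol equimolar mix (positive) and DMSO (negative).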
TDP-43 yeast inh: qHTS of TDP-43 Inhibitors | Potency, µM (top dose mostly 46.1 µM), for the others: top-dose growth rescue (activation), usual class: activators | 410,000 tested, 1.8% active | TDP-43 expressing yeast growth rescue, BacTiter-Glo, 24 h | AID 652104, 2013; also: % of control where 0% means no effect; nearly all actives have a fitted effect of over 50% in size
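Readout is BacTiter-Glo luminescence of cell growth, so inhibitors register as activators. TDP-43-expressing yeast at OD600=0.02 in galactose medium, after raffinose pregrowth to mid-log, were incubated with compound for 24 hr at 30 deg C.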
aSyn yeast inh: qHTS of alpha-syn Inhibitors; Yeast expressing alpha-synuclein, growth rescue, BacTiter-Glo, 24 h; Potency, µM (doses to about 46.1 µM), inactives show at the highest dose growth rescue (activation), hits mostly activators; 370,000 tested, 0.14% active; AID 652106, 2013; also: % of control where 0% means no effect; nearly all actives have a fitted effect of over 65% in size
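Galactose-induced alpha-syn yeast (OD600=0.02, raffinose-pregrown) + pinned cpd, 24 hr, 30 deg C; growth by BacTiter-Glo luminescence. Growth restoration scores as activation.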
FUS yeast rescue: qHTS for Suppressors of FUS Proteinopathy: Primary screen using FUS-linked yeast assay; S. cerevisiae FUS-expressing, growth rescue, OD600, 24 h; Potency, µM (titrated, usually from 76.6 µM), usual class: activators; 390,000 tested, 0.24% active;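 also: plate controls were DMSO vehicle for no effect and reference control for full effect; nearly all actives have a fitted effect of over 55% in size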
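FUS-expressing yeast, raffinose-pregrown, induced in 2% galactose minimal medium at OD 0.005; compounds in a dilution series, 24hr at 30C. Growth restoration read as absorbance at 600 nm. CP55940 positive control, DMSO negative.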
Numbers without * were called inactive; i = inactive; u = inconclusive; x = not tested or not shown. This is a sample that favours compounds with a hit; in the whole collection about 2.1% have one here. Calls follow the shape of the dose curve; as a rule, active = well fitted curve in the direction sought with a large enough effect; inconclusive = small, poorly fitted or top-dose-only effect, or another doubt; inactive = no such curve, though single readings can be large; an effect the other way counts as inactive or inconclusive. Potency is read from the fitted curve at half-maximal effect.

SMILES	Abeta yeast res	TDP-43 yeast inh	aSyn yeast inh	FUS yeast rescue
COc1ccccc1N1CCN(C(=O)/C=C/c2ccc3c(c2)OCO3)CC1	i	u	5%	i
COc1ccc(C(O)c2nc(-c3ccc(C)c(C)c3)cs2)cc1 (stereo unspecified)	i	u	10µM*	i
C=CCN1C(=O)[C@H](CC(=O)NCc2ccc(OC)c(OC)c2)[C@@]2(C(=O)OCC)CCCC=C12	x	x	x	i
COc1ccc(NC(=O)N2CCCc3ccccc32)cc1	i	16%	-1%	i
CCOc1ccc(Oc2c(Cl)c(Br)nn(Cc3cccc4ccccc34)c2=O)cc1	x	x	x	i
COc1ccc(C(=O)c2ccccc2)cc1Br	i	13µM*	3%	i
O[C@@H]1COC(Nc2ccc(N=Nc3ccccc3)cc2)C[C@@H]1O (stereo partly specified)	i	13µM*	-2%	i
Cc1ccccc1OCC(O)CN1C(=O)c2ccccc2C1=O (stereo unspecified)	i	30%	10%	i
COc1ccc(NC(=O)c2cc3c(C)nn(-c4ccccc4)c3s2)cc1	x	x	x	i
CCOc1ccc(C(=O)Nc2ccc3c(c2)OCCO3)cc1Br	i	18µM*	x	i
Cc1cccc(NC(=S)NCCc2ccccc2)c1C	i	18µM*	-2%	i
O=C(c1cnn2c1NC(=C1CC1)C=C2C(F)F)N1CCc2ccccc21	x	x	-3%	x
Cc1ccc(OCC(=O)Nc2ccc(Cl)cc2)c([N+](=O)[O-])n1	i	13µM*	2%	i
Cc1ccc(Sc2ccc(CO)cc2[N+](=O)[O-])cc1	i	14µM*	24%	i
O=C(Cc1ccccc1F)Nc1nc(-c2cccs2)cs1	i	13µM*	-10%	i
O=C(c1ccco1)N1CCN(S(=O)(=O)c2cc(Cl)ccc2Cl)CC1	i	18µM*	13%	i
COc1cc(/C=C/c2nc(-c3ccccc3O)n[nH]2)cc(OC)c1OC	i	16µM*	13%	x
CCN1C(=NCc2cccc(C(F)(F)F)c2)N[C@@H](c2cccc(C(F)(F)F)c2)C(C(=O)OC)=C1C	x	x	-4%	x
Cc1c(NC(=O)C2CCCN(S(=O)(=O)c3c(C(C)C)cc(C(C)C)cc3C(C)C)C2)c(=O)n(-c2ccccc2)n1C (stereo unspecified)	x	x	x	i
COC(=O)C[C@@H]1CC[C@H]2[C@@H](COc3ccc(NC(=O)NC(C)C)cc3C(=O)N2C)O1	x	x	x	i
CCCNC(=O)c1nnsc1S(=O)c1ccc(Cl)cc1 (stereo unspecified)	i	u	-76%	i
Nc1cc2c(cc1Cl)-c1ccc(Cl)cc1C2	i	25µM*	-1%	i
Cc1cc(C)cc(-n2c(SCC(=O)Nc3ccccc3)nc3c(oc4ccccc43)c2=O)c1	i	14%	x	i
COc1ccc(CNc2nc(Cl)nc3nc[nH]c23)cc1	x	x	-5%	x
COC(=O)N/N=C/c1ccc(-c2ccc(Cl)cc2Cl)o1	i	1%	6%	i
SMILES	Abeta yeast res	TDP-43 yeast inh	aSyn yeast inh	FUS yeast rescue
O=C(O)CC1CCC(=C(Cl)Cl)C1 (stereo unspecified)	i	-8%	11µM*	i
COc1cc(-c2nc(C(=O)NCC3CCCO3)cc3c2[nH]c2ccccc23)cc(OC)c1OC (stereo unspecified)	i	28µM*	u	u
COc1ccc(NC(=O)Nc2nnc(C)s2)cc1	i	-3%	x	i
CC(=O)N1N=C(c2cccc([N+](=O)[O-])c2)OC1(C)c1cccs1 (stereo unspecified)	i	u	0%	i
COc1ccc(CN(Cc2ccccc2)C(=O)CN2CCN(C)CC2)cc1COc1ccc(NC(C)=O)cc1	x	x	2%	x
C/C(=N\NC(=S)NCc1ccccc1)c1ccccc1	3.5µM*	0%	-5%	i
COc1ccc2nc(N3CCCCC3)c(C#N)cc2c1	i	13µM*	4%	i
CCOc1ccccc1C(=O)Nc1cc(Cl)ccc1O	i	2.8µM*	-35%	i
COc1ccc(-c2cc(-c3nnc4sc(Cc5cccs5)nn34)[nH]n2)cc1	x	x	x	i
C[C@]12c3[nH]c4ccc(Cl)cc4c3CCN1C(=O)[C@@H](CC(=O)NCc1cccc(C(F)(F)F)c1)C[C@@H]2C(=O)N1CCOCC1	i	18%	1%	u
Cc1cc(NC(=O)COC(=O)c2c(Cl)cccc2Cl)no1	i	16µM*	-3%	i
